Rows were chosen to be rich in hits. Some 31% of all compounds tested hit in one or more screens of this group.
CYP2C19 inh: blockers of cytochrome P450 2C19 activity – biochemical, luminescence, ADME assay, primary screen | P33261 | CYP2C19 Supersomes, luciferin-H EGE luminescence, 30 min | inhibition, % at 5 µM | hit rate 21% among 96,000 | AID 778, 2007;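 active = CYP2C19 inhibition above a set limit at 5 µM in the primary screen, cut at about 50% in these data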;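 also: plate controls were negative control wells for no effect and 2.5 mM tranylcypromine positive control for full effect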
CYP2C9 inh: blockers of cytochrome P450 2C9 activity – biochemical, luminescence, ADME assay, primary screen | P11712 | inhibition, % at 5 µM | CYP2C9 Supersomes, luciferin-H conversion | AID 777, 2007 | hit rate 20% among 96,000;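 active = blocking of liver enzyme CYP2C9 beyond about 50% at 5 µM, limit read from the data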
Target sequence (P11712 whole entry, looked up): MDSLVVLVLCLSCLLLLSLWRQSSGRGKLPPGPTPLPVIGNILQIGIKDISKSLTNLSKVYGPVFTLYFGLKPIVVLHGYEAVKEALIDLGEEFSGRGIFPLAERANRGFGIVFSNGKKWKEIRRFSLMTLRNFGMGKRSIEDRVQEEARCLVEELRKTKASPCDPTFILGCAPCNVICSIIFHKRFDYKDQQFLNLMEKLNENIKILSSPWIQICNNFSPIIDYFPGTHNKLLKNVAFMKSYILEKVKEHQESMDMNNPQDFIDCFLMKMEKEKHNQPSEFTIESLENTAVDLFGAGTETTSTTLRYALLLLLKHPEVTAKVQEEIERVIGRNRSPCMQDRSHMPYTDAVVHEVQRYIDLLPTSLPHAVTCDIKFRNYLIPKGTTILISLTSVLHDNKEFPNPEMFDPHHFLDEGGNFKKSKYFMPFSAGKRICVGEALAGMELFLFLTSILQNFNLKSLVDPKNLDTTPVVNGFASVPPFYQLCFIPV
CYP2C19 act: human CYP2C19 activators, primary screen, biochemical, luminescence | Cytochrome P450 2C19 (Homo sapiens), P33261 | recombinant CYP2C19, luciferin-H EGE luminescence; stronger effect = higher value; 0 = fully inhibited enzyme, 1 = untreated enzyme | activation factor at 5 µM | 96,000 tested, under 10 active | AID 1025, 2008;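 active = activation factor of at least 2 at 5 µM in the primary screen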;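 also: 0 = wells with 2.5 mM tranylcypromine and 1 = vehicle-only wells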
PLAP activator: PLAP enzyme activators, biochemical, luminescence, HTS; Alkaline phosphatase, placental type (Homo sapiens), P05187; AID 696, 2007; hit rate 1.2% among 96,000; purified PLAP enzyme, luminescent substrate read-out; stronger effect = higher value; activation fold at 20 µM; in the data active = activation fold above about 2
CYP2C9 act: human CYP2C9 activators, primary screen, biochemical, luminescence | hit rate 1.4% among 96,000 | recombinant CYP2C9, luciferin-H conversion; stronger effect = higher value; factor 1 = untreated enzyme, 0 = blocked | activation factor at 5 µM;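 active = activation factor of 2 or more for CYP2C9 at a 5 µM dose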;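 also: 0 = sulfaphenazole-blocked wells and 1 = vehicle-only wells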
* marks the source's active call; other numbers are inactive results.

SMILES	CYP2C19 inh	CYP2C9 inh	CYP2C19 act	PLAP activator	CYP2C9 act
COc1ccc(C(=O)N2CCCC(c3nc(-c4ccc(OC)c(OC)c4)no3)C2)c(OC)c1 (stereo not drawn)	40	61*	0.6	1.4	0.4
N#C/C(=C\N1CCN(Cc2ccc3c(c2)OCO3)CC1)c1nc2ccccc2s1	89*	49	0.1	1.2	0.5
Cc1ccc(C(=O)N(c2c(C)n(C)n(-c3ccccc3)c2=O)C(C)C)cc1	-4	7	1	0.9	0.9
CCOC(=O)C(CCCOc1ccc(C(C)CC)cc1)C(=O)OCC (stereo not drawn)	28	71*	0.7	1.2	0.3
N/C(=N\OC(=O)c1ccccc1Cl)c1ccccn1	38	40	0.6	0.8	0.6
CCOC(=O)c1cnc(SCC(=O)Nc2ccc(N3CCOCC3)c(Cl)c2)nc1N	12	81*	0.9	0.8	0.2
COc1cccc(S(=O)(=O)Nc2ccc(C(=O)N3CCOCC3)cc2)c1	20	20	0.8	1.1	0.8
Fc1cccc(Oc2nc3ccccc3n3cccc23)c1	5	-10	1	1	1.1
O=C1CSC(c2cn(-c3ccccc3)nc2-c2cc3ccccc3oc2=O)N1Cc1cccnc1 (stereo not drawn)	16	42	0.8	1.6	0.6
COc1ccc(-c2noc(C3CCCN(S(=O)(=O)c4ccc(C)c(Cl)c4)C3)n2)cc1OC (stereo not drawn)	68*	57*	0.3	1.2	0.4
O=C(CSc1nc2ccccc2o1)Nc1ccccc1	63*	2	0.4	0.9	1
O=C(c1ccccc1NS(=O)(=O)c1ccc(Br)s1)N1CCOCC1	45	-12	0.6	1.3	1.1
Cc1ccc(S(=O)(=O)NC(CN2CCOCC2)=NCCNS(=O)(=O)c2ccccc2)cc1	29	52*	0.7	1.6	0.5
COC(=O)c1ccccc1NC(=O)NCc1ccc2c(c1)OCO2	52*	25	0.5	0.8	0.8
COc1ccccc1N1CCN(C(=O)c2oc3cc(C)c(C)cc3c2C)CC1	44	74*	0.6	0.8	0.3
Cc1cc(C(=O)OCC(=O)N2CCOCC2)c2ccccc2n1	12	-98	0.9	1.1	2*
Cc1ccc2c(N)c(C)ccc2c1	67*	11	0.3	0.8	0.9
O=C(Nc1ccccc1N1CCOCC1)c1ccc2ccccc2n1	39	39	0.6	1	0.6
O=c1c(-c2nnc(SCc3ccc(Cl)cc3)o2)cccn1Cc1ccccc1	91*	45	0.1	1.1	0.6
Cc1ccc(C(C(=O)NC2CCCCC2)N(Cc2ccco2)C(=O)Cc2c[nH]c3ccccc23)o1 (stereo not drawn)	54*	46	0.5	1.3	0.5
CC(=O)c1c(C(C)=O)c(C)n(-c2ccc(C)c(NC(=O)c3ccccc3Cl)c2)c1C	13	43	0.9	1.3	0.6
COc1ccc(C)cc1Nc1cc(C)nc2nc(C)nn12	9	7	0.9	1.6	0.9
Cn1c(=O)c([N+](=O)[O-])c(NCc2ccccc2)c2ccccc21	-5	-6	1	0.9	1.1
COc1ccc(NC2=C(C(C)=O)C(c3ccc4c(c3)OCO4)C(C(C)=O)C(C)(O)C2)cc1 (stereo not drawn)	72*	78*	0.3	1.2	0.2
O=S(=O)(Cc1ccccc1Cl)N1CCN(Cc2ccc3c(c2)OCO3)CC1	94*	-8	0.1	1.4	1.1
SMILES	CYP2C19 inh	CYP2C9 inh	CYP2C19 act	PLAP activator	CYP2C9 act
CCc1ccc(C2CC(c3cccc(OC)c3)n3nc(N)nc3N2)cc1 (stereo not drawn)	12	5	0.9	1.4	1
COc1ccc(OC)c(C(C)NC=O)c1 (stereo not drawn)	-4	-9	1	0.9	1.1
COc1ccc(Nc2ncc3c(n2)CC(c2ccc(OC)cc2)CC3=O)cc1 (stereo not drawn)	6	27	0.9	0.8	0.7
Cc1ccnc(NS(=O)(=O)c2ccc(NC(=O)C3CCCO3)cc2)n1 (stereo not drawn)	0	1	1	1.1	1
Cc1cc(NS(=O)(=O)c2cccs2)no1	-7	-13	1.1	0.8	1.1
O=C(O)Cn1c2c(c3ccccc31)CCCC2	3	11	1	1.3	0.9
CC(C)N(C(=O)CSc1nnnn1C1CCCC1)C(C)C	81*	28	0.2	1.1	0.7
N/C(=N\OC(=O)Nc1ccccc1)c1ncc(C(F)(F)F)cc1Cl	34	23	0.7	1	0.8
CC(=O)Nc1nc(-c2ccc(Cl)cc2)nc(C)c1C(C)=O	-12	14	1.1	1.5	0.9
O=C(Nc1ccc2oc(-c3ccc(Cl)c(Cl)c3)nc2c1)c1ncn[nH]1	5	-6	0.9	2.6*	1.1
CC(C)(C)NC(=O)CSc1n[nH]c(=O)n1-c1ccccc1	20	17	0.8	1	0.8
C=CCn1c(SCC(=O)Nc2ccccc2OC)nnc1-c1ccco1	54*	10	0.5	0.9	0.9
Fc1ccc(COc2ccc(Br)cc2CNCc2ccncc2)cc1	99*	89*	0	1.3	0.1
COc1ccc(OC)c2[nH]c(=O)c(CCNS(=O)(=O)c3ccc(C)cc3)cc12	31	68*	0.7	1.4	0.3
c1ccc2[nH]c(SCc3cscn3)nc2c1	91*	23	0.1	1.6	0.8
C=CCNc1oc(-c2cccs2)nc1C#N	72*	-46	0.3	0.9	1.5
Cc1ccc2c(c1)nnn2C1CCN(S(=O)(=O)c2cccc(S(=O)(=O)N(C)C)c2)CC1	86*	46	0.1	1.7	0.5
CC(C)Cc1nnc(NC(=O)c2ccncc2)s1	92*	96*	0.1	1.2	0
O=C(COc1ccccc1)N1CCN(c2nnc(-c3ccccc3)c3ccccc23)CC1	74*	74*	0.3	1.2	0.3
CC(=O)COc1ccc2c3c(c(=O)oc2c1)CCCC3	64*	42	0.4	1.3	0.6
Cc1ccc(-c2nnn(CC(=O)NCC3COCCO3)n2)o1 (stereo not drawn)	14	11	0.9	0.9	0.9
Clc1cccc(-c2cc3nc4c(c(NCc5ccco5)n3n2)CCCC4)c1	14	41	0.9	1	0.6
CSc1nsc(SC)c1NC(=O)OCc1ccccc1	89*	28	0.1	1	0.7
